# ChEMBL document CHEMBL4513216, “Probing the Open Global Health Chemical Diversity Library for Multistage-Active Starting Points for Next-Generation Antimalarials” (ACS Infect Dis, 2020)
# The whole screen tested about 69,000 compounds, of which about 8,600 (12%) showed an effect of 50% or more. The list comes from a sample in which strong results are over-represented; it also holds similar structures and randomly drawn compounds.
# Tested on: Plasmodium berghei
# Test: Screen against P. berghei liver stage (PbLuc), transformed with Luciferase, at 10uM
# Assay type: functional, HepG2
# Conditions: tested at 10 uM
row,Structure (SMILES),INHIBITION [%]
1,CN(Cc1cccnc1)CC1CC12CCN(c1nncs1)CC2 (stereo not given),16.9
2,Fc1cccc(Cl)c1CNCc1ccccn1,10.7
3,COC(CNC(=O)C1CCN(S(C)(=O)=O)CC1)c1ccc(C)s1 (stereo not given),36.8
4,NC(=O)COc1ccc(CNCc2ccc(F)cc2)cc1,9.52
5,CN(C)C(=O)NC1COC2(CCN(C(=O)Nc3ccccc3)CC2)C1 (stereo not given),42.1
6,COC(=O)Cn1c(=O)[nH]c2cn(-c3ccc(C)cc3)c(=O)n21,-1.04
7,Cc1cnn(C2CN(CC(O)Cn3cccn3)C2)c1 (stereo not given),36.6
8,O=C(c1ccc[nH]1)N1CCCn2c(nnc2Cn2cccn2)C1,-17.2
9,O=C(c1ccc(-c2cccs2)cc1F)N1CCN(CCO)CC1,38.7
10,O=C1CC2(CCN(Cc3ccsc3)C2)CN1c1ccc2c(c1)OCO2 (stereo not given),55.5
11,CN(Cc1ccco1)C(=O)NC1CCCN(c2ncccn2)C1 (stereo not given),4.865
12,c1ccc(CN2CCC3(COCc4cnc(NCC5CC5)nc43)C2)cc1 (stereo not given),43.9
13,O=C(NC1CC(=O)N(C2CC2)C1)c1ccc(Cl)s1 (stereo not given),33.1
14,CC(C)(C)c1n[nH]cc1CNCC1CCN(C2CC2)C1 (stereo not given),26.3
15,COCC1CN(Cc2ccoc2)Cc2nn(C)cc21 (stereo not given),24.1
16,Cc1ccc(C(=O)O)cc1-c1cccc2c1CCNC2,15.8
17,O=C(NCc1cccnc1)c1cn(CCc2ccccc2)nn1,12.9
18,Cc1ccccc1N1CCCN(C(=O)CN2C(=O)OC[C@@H]2C(C)C)CC1,23
19,NC(=O)NC(=O)CCSc1ccccc1Cl,55.9
20,CCN(Cc1cn(C)nc1-c1ccc2c(c1)OCCO2)CC1CCCO1 (stereo not given),28.5
21,Cc1ccc2cc(C(=O)N3CCN(S(C)(=O)=O)CC3)[nH]c2c1,-11.4
22,CC(=O)Nc1cc(C(C)(C)C)sc1C#N,-52.4
23,CCS(=O)(=O)NCC(=O)N1CC2(CCCC2)c2c(F)cccc21,62.4

row,Structure (SMILES),INHIBITION [%]
1,CCS(=O)(=O)N1CCOCC2(CCN(c3ccccn3)C2)C1 (stereo not given),11.4
2,CN(CCc1ccccc1)Cc1c(C2CCNCC2)[nH]c2ncccc12,58.95
3,CN(CC1(CO)CC1)C(=O)C1CCC(=O)N(Cc2ccc(Cl)cc2)C1 (stereo not given),70.4
4,NC(c1ccccc1)c1ccc(OC(F)F)cc1 (stereo not given),29.3
5,O=C(C1CCC1)N1CCC2(CC1)CNCCO2,-12.4
6,CC(C)CNC(=O)N1CCC2(CC1)OC(C(N)=O)Cn1ccnc12 (stereo not given),39.4
7,CCS(=O)(=O)N1CCc2c(COCc3ccncc3)cncc2C1,66.6
8,CCn1ccnc1CN1CCN(Cc2ccc(C)o2)[C@@H]2CS(=O)(=O)C[C@@H]21,16.7
9,CC(C)N(C(=O)N1CCn2cncc2C1)C(C)C,52.2
10,COc1ccc(C2CCN(CCCC#N)CC2)cc1,63.5
11,CC(C)c1cc(C(=O)N2CCc3ccccc3C2C(=O)O)n(C)n1 (stereo not given),66.3
12,COc1cccc(CN2CCC3(CCN(C(=O)[C@H]4CCCO4)CC3)C2)c1,43.2
13,O=C(O)CCC(=O)Nc1nn(Cc2ccc(F)cc2)cc1Cl,46.6
14,CC(C(=O)N1CCN(c2ccc(F)cc2)CC1)n1cc(Br)cn1 (stereo not given),6.83
15,CCc1ncc2c(n1)CN(c1cc(NC3CC3)nc(N)n1)C2,-49.6
16,CS(=O)(=O)NCCCNc1ccc(C(F)(F)F)cc1C#N,72.6
17,COCCOCC(=O)N1CCc2cc(Cl)cc(Cl)c2C1,1.86
18,Cc1cc(NCCS(C)(=O)=O)nc2ccccc12,8.05
19,CN(C)Cc1cccc(-c2cccnc2C(=O)NCc2cn(C)cn2)c1,51
20,CC(C)N(Cc1ccc(C#N)cc1)C(=O)Nc1ccncc1,44
21,COc1cccc(CN2C[C@H]3CC[C@H]2C3)c1OCCN1CCOCC1,-14.5
22,O=C(CCc1ccc(Cl)s1)N1CCC(N2CCNC2=O)CC1,60.9
23,COc1cccc2c(=O)n(C3CCNCC3)cnc12,57.3

row,Structure (SMILES),INHIBITION [%]
1,CN(CC(=O)NC(Cc1ccsc1)c1cccnc1)Cc1cccnc1 (stereo not given),64.6
2,Cc1ccc(N2CCC3(CCN(C(=O)c4ccccn4)CC3)CC2)nn1,0.72
3,Cn1cc(CCNC(=O)N2CCCC(Cc3nccn3C)C2)cn1 (stereo not given),33
4,CC(Cn1ccnc1)NC(=O)NCCc1ccccn1 (stereo not given),46.5
5,Cc1nnc(N2CCc3cnc(C(C)C)nc3C2)c(C#N)c1C,6.72
6,CC(C)c1nnc(CCC(=O)N2CCCC(c3cnccn3)C2)o1 (stereo not given),26.7
7,CC(C)CC(=O)N1CCCn2cnc(CNS(C)(=O)=O)c2C1,-3.33
8,CS(=O)(=O)c1ccc(NC(=O)NCc2ccc3c(c2)CCC3)cn1,24
9,c1ccc(Cn2cccn2)c(CNCc2cnc(N3CCCC3)nc2)c1,22.6
10,CCOCC(=O)N1CCC(C)(c2nccs2)CC1,38.05
11,O=C(O)c1c(-c2ccoc2)ncc2c1CCN(C1CCOC1)C2 (stereo not given),21.6
12,Cc1ccccc1OCCC(=O)OC(C)C(=O)Nc1sccc1C(N)=O (stereo not given),45.1
13,COC(=O)C(NC(=O)C1CC1)c1cc(F)ccc1F (stereo not given),29.4
14,Cc1ccc(C(=O)N(CCC#N)Cc2ccccn2)cc1C,5.48
15,CCc1noc(CN2CCN(CCO)CC2)n1,15.8
16,CCCS(=O)(=O)N1CCC2(CN(c3ccsc3)C(=O)CN2C)C1 (stereo not given),-24.2
17,O=C(CCc1cccc(C2CCNCC2)n1)N1CCCCC1,-3.94
18,COc1cccc(OC)c1-c1ccnc2cc(CC(=O)NC3CC3)nn12,39.7
19,O=C1CC(c2ccsc2)c2c(n(C3CCOCC3)[nH]c2=O)N1 (stereo not given),19
20,CC(C)Cc1noc(CN(C)c2cc(C(C)C)nc3ccnn23)n1,23.5
21,CC(C)[C@H]1COC(=O)N1CC(=O)N(C)CCCn1cccn1,42.1
22,CCN1CCc2c(CNC(=O)c3nccn3C)cncc2C1,35.8
23,COc1cccc(S(=O)(=O)N2CCCc3c(OC)nn(C)c3C2)c1,18.5

row,Structure (SMILES),INHIBITION [%]
1,Cc1cnc(N2CCCC(c3ccccc3)C2)nc1-c1ccnn1C (stereo not given),71
2,Cc1cccc(CN(Cn2nc(C)c3c(C)onc3c2=O)C2CC2)c1,-18.9
3,O=C(c1ccncc1)N1CCCn2nnc(COCCO)c2C1,29.8
4,CCOc1ccc(CN[C@@H]2COC[C@H]2c2ccc(F)cc2)cc1,-16
5,CC(C)n1c(=O)c2sccc2n(CC(=O)Nc2cccc(Cl)c2)c1=O,19.3
6,CCN1CCn2c(C)cnc2C12CCN(C(=O)c1ccco1)CC2,3.81
7,O=C1NCCN2CCN(Cc3ccc(Cl)c(Cl)c3)CC12 (stereo not given),52.2
8,c1cc(CN2CCC3(CC2)COC(COCC2CC2)C3)ccn1 (stereo not given),1.9
9,Cc1ccc(CN2CC[C@H]3C(=O)N(Cc4cccnc4)CCO[C@H]3C2)o1,33.4
10,CCSCCC(=O)N1CCc2[nH]nc(COc3ccccc3)c2C1,10.9
11,Cn1ccnc1-c1nc(NC2CCCC2)ncc1-c1cccc(F)c1,63.8
12,NC(=O)CSc1ccccc1NC(=O)C1CCCCC1,21.1
13,COc1nccc(N2CC[C@H](CO)[C@@H](O)C2)c1C#N,-9.02
14,O=C(Cc1cccc(O)c1)NCCNc1nccc(C(F)(F)F)n1,0.71
15,CN(C)C[C@@H]1C[C@@H]2CN(C(=O)c3ccoc3)CC[C@@H]2N1CC1CC1,25.7
16,Cn1cnc2c1C(C(=O)N1CCCC1)N(CC1CC1)CC2 (stereo not given),0.804
17,CC(C)(C)n1ncc2c1NC(=O)CC2c1cccc(F)c1 (stereo not given),89.4
18,O=C(c1ccccc1-c1ccccc1)N1CCOC2(CNCCOC2)C1 (stereo not given),-16.5
19,O=C(Cn1ncc2ccccc21)Nc1ccnn1CC1CCOC1 (stereo not given),36.5
20,Cc1nc(CCNC(=O)NCc2cccc(N(C)C)n2)cs1,-24.3
21,CC1=C(C(=O)N2CCCC(Cn3cc(CO)nn3)C2)OCCO1 (stereo not given),13
22,Cn1cnc2c1C(COCc1ccccc1)N(Cc1ccccn1)CC2 (stereo not given),18.5
23,Cc1cc(C2CCC2)nc(N2CCC3(CCCN(C)C3=O)C2)n1 (stereo not given),-14.3

row,Structure (SMILES),INHIBITION [%]
1,O=C(NCCNc1cccnc1)C(c1cccnc1)N1CCCC1 (stereo not given),-0.55
2,Cn1ccnc1C1CCCN(C(=O)c2ccc3nccnc3c2)C1 (stereo not given),6.11
3,Cc1nnsc1CNC(=O)CSCc1ccccc1Cl,10.8
4,COc1ccc(CN(C)[C@@H]2CN(C(=O)c3cncs3)C[C@H]2O)cc1,56.8
5,CNc1nc(C(=O)N2CCCC(CO)(CCCOC)C2)cs1 (stereo not given),58.6
6,CCn1ccnc1CN1CCCN(C(=O)c2cnn(C)c2)CC1,-21.21
7,Cn1nccc1C(=O)N1CCC(c2nnsc2S(C)(=O)=O)CC1,30.95
8,Cc1ccc(-c2[nH]c3ccccc3c2C(=O)O)c(C)c1,31.7
9,Cn1cc(CN2C[C@@H]3COC[C@]3(C(=O)NCc3ccccn3)C2)cn1,13.7
10,Cc1ccc(-c2nc(CN3CCOCC3)no2)cc1N1CCNC1=O,30
11,CCn1c(C)cc(C(=O)N2CCCC(n3ccnc3C)C2)c1C (stereo not given),-11.3
12,O=C(O)c1ccnc(-c2ccnc(N3CCCCCC3)n2)c1,4.41
13,COC(=O)c1ccc(S(=O)(=O)NCc2cccnc2N(C)C)cc1,52.7
14,CC(C)Cc1cc(C(=O)NCC(O)CN2CCCCCC2)on1 (stereo not given),-8.47
15,CCCC1CCCN(Cc2csc(-c3ncccn3)n2)CC1 (stereo not given),91.7
16,Cc1cccc(CN2C[C@@H]3OCCN(c4cnccn4)[C@@H]3C2)n1,-18.5
17,CCCc1noc(CNc2ccc(C(=O)N3CCCC3)cc2C)n1,12.7
18,O=C1CCCCN1CSc1nnnn1-c1ccc(Cl)cc1,30.4
19,CCc1cccc(N2CCC(NC(=O)c3cc[nH]n3)CC2)c1,77.3
20,CC(CNC(=O)c1c[nH]nn1)Oc1cccc(Br)c1 (stereo not given),-15
21,Cc1nc(C)n(CC2CCCN(Cc3cccnc3)C2)n1 (stereo not given),-14.6
22,CC(C)(C)c1cn2c(n1)C(CNCc1ccccn1)CCC2 (stereo not given),56.5
23,Cc1nc(N2C[C@@H](CN3CCCCC3)[C@@H](CO)C2)c2sccc2n1,46.4
